Source: PubChem BioAssay
Activity calls are given as the source filed them. How the calls were made is not given here.

Assay: P. aeruginosa biofilm formation inhibitors, primary screen, strain PAO1, LB-PBS medium, absorbance 600 nm (AID 1176); further: test concentration not given here
Conditions: P. aeruginosa PAO1 growth/biofilm, A600, 12 h; higher = more signal

z-score, inactive:
O=C(O)[C@@H]1[C@@H]2C(=O)N(c3ccccc3)C(=O)[C@@H]2C[C@@H]1Sc1ccccc1 0.546, CCOC(=O)C1=CC[C@@H](c2ccccc2F)N(S(=O)(=O)c2ccc(C)cc2)[C@H]1c1ccccc1 0.698, C=CCN1Cc2ccccc2[C@@H]2OC(c3ccc(OCCCO)cc3)=N[C@]2(CC=C)C1=O 0.314, O=C(NCCN1CCOCC1)[C@@H]1c2ccccc2C(=O)N(C2Cc3ccccc3C2)[C@H]1c1ccc(CO)cc1 0.404, C=CCC(OC(C)=O)[C@@H]1[C@@H](N(Cc2cccc3ccccc23)C(=O)Cc2ccc(OC)cc2)c2cc(OCCCO)ccc2N1C(=O)c1ccc(-c2ccccc2)cc1 (stereo partly specified) -0.121, CC(C)[Si](C#CCCCC#N)(O[C@H](c1ccccc1)c1cn(Cc2ccccc2)nn1)C(C)C 0.584, NCCCCCCNC(=O)[C@@H]1C[C@@H]2C(=O)N[C@@H](CCCCN)C(=O)N2[C@@H]1c1ccc(O)cc1 2.5, CCN(CC)c1ccc(N2CC=CC34O[C@@H]5/C=C\CCCOC(=O)C5[C@H]3C(=O)N(C(C)CO)[C@@H]4C2=O)cc1 (stereo partly specified) -0.14, CC(C)N1C(=O)C[C@@](C(=O)O)(c2ccc([N+](=O)[O-])cc2)[C@H]1c1ccc(CO)cc1 0.0309, CN(C)C(=O)[C@@]1(Cc2ccccc2)N=C(c2ccc(OCCCO)cc2)O[C@H]1c1ccccc1 -0.345, Cc1ccc(S[C@]2(C(=O)NC(C)C)CC(=O)N(Cc3cc(C(F)(F)F)cc(C(F)(F)F)c3)[C@@H]2c2ccc(CO)cc2)cc1 0.31
